# High-throughput results deposited in PubChem by National Center for Advancing Translational Sciences (NCATS).
# AmpC nodet inh = Promiscuous and Specific Inhibitors of AmpC Beta-Lactamase (assay without detergent). AID 585, 2007. hit rate 1.8% among 71,000. AmpC nitrocefin hydrolysis, absorbance 480 nm, no detergent. P00811. Potency, µM (series often up to 28.7 µM)
# Target sequence (P00811 whole entry, looked up): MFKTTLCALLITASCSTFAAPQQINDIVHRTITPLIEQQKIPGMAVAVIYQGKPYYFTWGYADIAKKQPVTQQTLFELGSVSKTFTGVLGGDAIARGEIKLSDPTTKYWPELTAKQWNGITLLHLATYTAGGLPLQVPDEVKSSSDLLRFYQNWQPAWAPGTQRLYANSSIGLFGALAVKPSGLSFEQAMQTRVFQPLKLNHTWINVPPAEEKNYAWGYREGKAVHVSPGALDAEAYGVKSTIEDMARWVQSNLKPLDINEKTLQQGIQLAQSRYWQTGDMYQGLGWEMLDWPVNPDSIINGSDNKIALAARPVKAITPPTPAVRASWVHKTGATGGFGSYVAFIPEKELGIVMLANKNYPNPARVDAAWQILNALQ
#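 AmpC, 20 mM phosphate pH 7.0; 15 min cpd preinc, RT; start with nitrocefin (800 uM stock); A480 kinetic read, 20 s intervals, 4 min. No-enzyme wells = negative control.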
# AmpC det inh = Promiscuous and Specific Inhibitors of AmpC Beta-Lactamase (assay with detergent) | P00811 | purified AmpC, nitrocefin hydrolysis with detergent | Potency, µM (highest dose often 28.7 µM) | hit rate 0.09% among 71,000 | AID 584, 2007; active = well fitted curve in the direction sought with a large enough effect; inconclusive = small, poorly fitted or top-dose-only effect
#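 E. coli AmpC (5.3 nM) in 20 mM phosphate pH 7.0 with 0.01% Triton X-100, preincubated 15 min RT with compound; nitrocefin (2 uL of 800 uM stock) hydrolysis followed by 480 nm absorbance every 20 s over 4 min.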
# Prx2 Sm inh = Schistosoma Mansoni Peroxiredoxins (Prx2) | S. mansoni Prx2 activity coupled to TGR/GSH (TGR is thioredoxin glutathione reductase), NADPH fluorescence loss, qHTS | Potency, µM | hit rate 0.07% among 65,000
#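 Prx2 inhibition was measured as reduced NADPH consumption when electrons flowed from NADPH through TGR and glutathione to Prx2 and H2O2. Plates were read kinetically over 8 min; enzyme reagents were held at 4 deg C during dispensing.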
# LT uptake inh = qHTS Assay for Anthrax Lethal Toxin Internalization; Cells, anthrax lethal toxin internalization, FRET ratio (460/530); Potency, µM (highest dose often 40 µM), actives largely listed as inhibitors; hit rate 0.67% among 70,000; AID 912, 2007; also: nearly all actives have a fitted effect of over 50% in size
# Numbers stand for hits; i = inactive; ? = inconclusive; nt = no result shown; ! = a repeat was not active; [ ] = dose if it differs, or a comment. In the library only some 2.4% were active in any assay of this set; here they are far more common. Unless noted, calls follow the shape of the full dose curve.
SMILES,AmpC nodet inh,AmpC det inh,Prx2 Sm inh,LT uptake inh
Cc1ccc2c(CC(=O)OCc3csc(C)n3)coc2c1,i,i,i,i
Cc1cc(N2CCOCC2)nc2ccc(NC(=O)C3CCC(C)CC3)cc12 (stereo unspecified),i,i,i,i
O=C(CN1CCN(Cc2ccc(F)cc2)C1=O)NCc1cccs1,i,i,i,i
NC(=O)c1ccsc1NC(=O)COC(=O)c1ccccc1NCc1ccco1,5µM,i,i,?
COc1ccccc1Cc1nc(-c2ccc(Br)o2)no1,4µM[single pt active],i,i,?
O=C=Nc1ccc(Cc2ccc(N=C=O)cc2)cc1,16µM,i,nt,i
S=C(Nc1ccccc1)Nc1ccccc1C#Cc1ccccc1,5µM,i,i,?
CCCCC[C@H](CC(=O)NO)C(=O)N[C@@H](C(=O)N1CCC[C@H]1CO)C(C)C,i,i,i,i
c1ccc2c(c1)CCC[C@H]2C1=NCCN1,i,i,i,i
CSC([N-]/N=C/c1cccc(C)n1)=[S]=[Cu].CS[C@H]([S-])[N-]/N=C/c1cccc(C)n1,i[5.75 µM],i[5.75 µM],i,?
O=C1[C@@H]2[C@@H]3C=C[C@H]([C@@H]2C(=O)N1CN1CCSCC1)[C@@H]1[C@@H]2C(=O)N(CN4CCSCC4)C(=O)[C@@H]2[C@H]31,i[5.75 µM],i[5.75 µM],i,i[8 µM]
O=C(c1csnn1)N1CCC2(CCCN(c3ccccn3)C2)CC1,i,i,i,i
Nc1c(S(=O)(=O)O)cc(Nc2ccc(Nc3nc(Cl)nc(Nc4ccc(S(=O)(=O)O)cc4)n3)c(S(=O)(=O)O)c2)c2c1C(=O)c1ccccc1C2=O,i,13µM,i,?
O=C(Cc1coc2cc3c(cc12)CCC3)OCc1cc(=O)n2c(n1)sc1ccccc12,10µM,i,i,i
O=C(CN1CC(c2ccccc2)CC1=O)Nc1ccc2c(c1)OCO2 (stereo unspecified),i,i,i,i
CCc1ccc(-c2cn(-c3nc(C)cc(C)n3)c(=N)o2)cc1,i,i,i,13µM
CCOc1ccc(-n2c(Cc3cc(=O)[nH]c(=O)[nH]3)nnc2SCc2cccnc2)cc1,4µM[single pt active],i,i,i
ICCc1ccccc1,i,i,nt,i
C[C@H](c1ccccc1)N1C(=O)[C@H]2[C@@H]3[C@H](O)[C@H](O)CC(=O)[C@H]3CC[C@H]2C1=O,nt,nt,nt,i[8 µM]
CCC1CCCCN1CCCNC(=O)CC1Oc2ccccc2NC1=O (stereo unspecified),4µM[single pt active],i,i,i
O=C(O)/C=C\C(=O)Nc1ccc2c(c1)-c1ccccc1C2,i[5.75 µM],i[5.75 µM],i,i[8 µM]
NC(=O)c1c(NC(=O)CSc2nnc(-c3ccccc3)n2CC2CCCO2)sc2c1CCC2 (stereo unspecified),i,i,i,i
COc1ccc(OC)c(S(=O)(=O)n2ccnc2)c1,i,i,i,i
Cc1nnc(SCC(=O)Nc2nsc(-c3ccccc3)n2)s1,i,i,i,nt
COc1nc(-c2ccccc2)cc(-c2ccc(OC)c(OC)c2)n1,i,i,nt,13µM
SMILES,AmpC nodet inh,AmpC det inh,Prx2 Sm inh,LT uptake inh
Cc1ccccc1NC(=O)c1ocnc1C,4µM[single pt active],i,i,i
COc1ccc(-c2cc(C(F)(F)F)nc(N3CCN(c4ccccc4)CC3)n2)cc1OC,i,i,i,i
O=c1[nH][nH]c(=S)c(=O)[nH]1,i[5.75 µM],i[5.75 µM],i,i[8 µM]
O=c1cc(-c2ccc(O)c(O)c2)oc2cc(O)cc(O)c12,0.5µM!,i,i,?
Cc1ccc(-c2nc(NC(=O)CSc3nnc(C)s3)ns2)cc1,4µM[single pt active],i,i,i
C=C1CC[C@@H](O)C/C1=C/C=C1\CCC[C@]2(C)[C@@H]1CC[C@H]2[C@@H](C)CCCC(C)C,i,i,i,?
Cn1cnnc1SCC(=O)Nc1sc2c(c1C(N)=O)CCC2,10µM,i,i,?
O=C(Cc1cccs1)Nc1nnc(CCc2ccccc2)s1,i,i,i,i
CCCCCc1nnc(NC(=O)Cc2cccs2)s1,13µM,i,i,i
O=C(O)c1cc[c]([Hg][S]c2ncnc3nc[nH]c23)cc1,i[5.75 µM],i[5.75 µM],0.86,i[8 µM]
Cc1noc(C)c1S(=O)(=O)N(CC(=O)NCc1ccc2c(c1)OCO2)c1ccc(C(C)C)cc1,i,i,i,5µM
CCN(CC)C(=O)C1CCCc2c1[nH]c1ccc(Cl)cc21 (stereo unspecified),4µM[single pt active],i,nt,i
CCN(CC)CCOc1c(Br)ccc2c1sc1nc3n(c(=O)c12)CCC3,i,i,nt,7.9µM
Cc1nc2ccccc2cc1C[N+]12CN3CN(CN(C3)C1)C2,i[5.75 µM],i[5.75 µM],i,i[8 µM]
COc1ccc(C[C@@H]2NC[C@H](O)[C@H]2OC(C)=O)cc1,i,i,i,?
CCCCCCCCCCCC1=C(O)C(=O)C=C(O)C1=O,4µM,i,i,?
O=C(Cc1ccccc1)Nc1nc(-c2cccs2)cs1,?,i,i,?
COc1ccc(-c2noc(CN(C)S(=O)(=O)c3ccc(Cl)cc3)n2)cc1OC,i,i,i,13µM
Ic1ccccc1CN[C@@H]1C2CCN(CC2)[C@H]1C(c1ccccc1)c1ccccc1,i,i,i,16µM
COc1ccc(Cl)cc1NC(=O)Cn1c(=O)n2nc(C)nc2c2ccccc21,4µM[single pt active],i,i,i
Nc1ncnc2c1c(-c1ccc(Oc3ccccc3)cc1)cn2C1CCCC1,i,i,i,16µM
CO[C@H]1[C@H](O)[C@H](O[C@@H]2[C@H](Oc3cccc4c(O)c5c(=O)oc6ccc(C)c7c(=O)oc(c34)c5c67)O[C@@H](C)[C@H](O)[C@H]2O)O[C@@H](C)[C@@H]1O,i[5.75 µM],i[5.75 µM],i,i[8 µM]
CCOc1ccc(C(=O)c2ccc(OCC)c(N)c2)cc1N,i,i,nt,10µM
COc1ccc(NC(=O)CN2CC(c3ccccc3)CC2=O)cc1OC (stereo unspecified),4µM[single pt active],i,i,i
COc1ccccc1NC(=O)Cn1c(=O)n2nc(C)nc2c2ccccc21,i,i,i,i
SMILES,AmpC nodet inh,AmpC det inh,Prx2 Sm inh,LT uptake inh
O=C(CC1Oc2ccccc2NC1=O)NCCCN1CCN(C2CCCCC2)CC1 (stereo unspecified),4µM[single pt active],i,?,i
Cc1nc(NC2CCCCC2)c2nc(-c3ccccc3)n(CCN3CCCC3)c2n1,i,i,nt,i
O=c1[nH]c2[nH]c(=S)[nH]c(=S)c2[nH]1,i[5.75 µM],i[5.75 µM],i,i[8 µM]
COCCCNC(=O)CC1Oc2ccccc2NC1=O (stereo unspecified),i,i,i,?
COc1ccc(Cc2nnc(NC(=O)Cc3cccs3)s2)cc1OC,13µM,i,i,i
OC[C@H]1CCCN2CCCC[C@@H]12,i,i,i,i
O=C(c1ccc(Cl)cc1)c1ccccc1C(=O)N1CCOCC1,i,i,i,i
CCOC(=O)C(C(=O)OCC)c1cc(Br)c2noc3c2c1C(=O)c1ccccc1-3,i,i,0.53,?
COc1ccc(-c2cc(=O)c3c(O)cc(O)cc3o2)cc1,i,i,i,i[3.58 µM]
O=C(CSc1nnnn1-c1ccccc1)Nc1nsc(-c2ccc(Cl)cc2)n1,10µM[single pt active],i,i,i
CC(C)CCNC(=O)Cn1c(NCCC(C)C)nc2c1c(=O)n(C)c(=O)n2C,2.5µM[single pt active],i,i,i
COc1ccc2c(CC(=O)Nc3ccc(OC)c(NS(=O)(=O)c4ccc(F)cc4)c3)coc2c1,?,i,i,10µM
CCCCN(CC)S(=O)(=O)c1cccc2cccnc12,i,i,i,?
NC(=NCCCCCCN=C(N)/N=C(\N)Nc1ccc(Cl)cc1)/N=C(\N)Nc1ccc(Cl)cc1,2.5µM,i,i,?
CN1CCN(c2ncc3ncc(=O)n(CCC#N)c3n2)CC1,i,i,i,i
O=C(CSc1nnc2scc(-c3ccccc3)n12)NCc1ccc2c(c1)OCO2,i,i,i,i
